Assay outcomes: PubChem, several laboratories
Pemphigus Ab inh = inhibitors of pemphigus antibody binding to human desmoglein-3; hit rate 0.48% among 310,000; DSG3-coupled beads, scFv-anti-DSG3-GFP binding, flow cytometry; hits give low values; binding (percent of control), % at 10 µM; P32926; AID 588358;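 active means binding more than 3 SD below its plate's average and above zero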;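 further: hits lower antibody fragment binding to DSG3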
GRK2 inh = human GRK2 inhibition via aptamer displacement; inhibition of aptamer binding, % at 10 µM; P25098; hit rate 0.59% among 330,000; bead flow cytometry, FAM-aptamer displacement from GRK2; AID 488847;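 active means inhibition of aptamer binding above 40%, roughly 3 SD of noise, on plates passing a quality check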;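 further: median bead fluorescence of bound FAM aptamer so fluorescent compounds give negative values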
Target sequence (P25098 whole entry, looked up): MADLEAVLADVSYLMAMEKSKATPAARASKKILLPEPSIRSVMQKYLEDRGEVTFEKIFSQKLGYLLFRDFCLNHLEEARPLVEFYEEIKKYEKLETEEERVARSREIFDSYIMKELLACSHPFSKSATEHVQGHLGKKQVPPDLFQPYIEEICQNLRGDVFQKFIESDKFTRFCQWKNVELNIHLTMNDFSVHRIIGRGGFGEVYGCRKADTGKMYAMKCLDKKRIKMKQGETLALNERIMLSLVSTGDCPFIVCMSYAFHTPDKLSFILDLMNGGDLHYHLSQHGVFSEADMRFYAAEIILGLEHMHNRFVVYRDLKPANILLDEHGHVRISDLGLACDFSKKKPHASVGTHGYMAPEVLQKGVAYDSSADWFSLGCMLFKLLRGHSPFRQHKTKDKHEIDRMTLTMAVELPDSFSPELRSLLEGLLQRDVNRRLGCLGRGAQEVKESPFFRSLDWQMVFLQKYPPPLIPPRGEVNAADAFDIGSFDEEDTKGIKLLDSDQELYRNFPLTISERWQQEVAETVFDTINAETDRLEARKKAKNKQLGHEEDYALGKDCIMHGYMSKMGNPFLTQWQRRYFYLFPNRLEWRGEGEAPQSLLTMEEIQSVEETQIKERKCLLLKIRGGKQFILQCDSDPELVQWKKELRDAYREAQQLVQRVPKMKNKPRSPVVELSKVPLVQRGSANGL
VLA-4 inh = inhibition in a human VLA-4 binding assay. inhibition, % (about 7 µM as worked out from the volumes in the protocol). VLA-4 expressing cells, ligand binding flow cytometry. AID 2557. hit rate 0.2% among 330,000; in the data active means inhibition above about 50%
GASC-1 inh = blocks human GASC-1 demethylase activity | Q9H3R0 | GST-JMJD2C(1-420) H3K9me3 demethylation, DELFIA europium | inhibition, % at 2.35 µM | hit rate 0.069% among 330,000 | AID 2099;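 active means more than half of a compound's replicate wells show inhibition beyond 50%, single wells judged on their own value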;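 further: signal counts dimethyl H3K9 product captured on neutravidin plate; 0% = median of DMSO wells and 100% = 0.3 times that DMSO median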
PREPL inhibitor = inhibits the human prolyl oligopeptidase-like enzyme. recombinant PREPL, fluorescence polarization activity-based probe. inhibition, % at 5.96 µM. hit rate 0.68% among 320,000. AID 2751; in the data active means inhibition above about 43%;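 further: 0% = enzyme with DMSO and 100% = wells lacking enzyme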
GRK2 CP1 = confirmation of human GRK2 inhibitors displacing RNA aptamer; shares compounds with GRK2 inh; bead-bound GRK2, FAM-aptamer displacement, flow cytometry; aptamer displacement, % at 10 µM; hit rate 4% among 2,000; AID 504451;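 active means aptamer displacement above 40%, near three times the noise of non-fluorescent compounds, on plates passing quality checks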;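 further: negative values mostly reflect intrinsic compound fluorescence rather than true enhancement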
Aptamer quench 1 = fluorescent aptamer quenching in GRK2 counter-screen dose response | 110 tested, under 10 active | shares compounds with GRK2 inh | AID 504521 | fluorescence change (kMESF span), kMESF (no concentration beside the values) | Fluorescent RNA aptamer beads, flow cytometry; hits give high values;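 active means compounds whose bead fluorescence drops by more than 37 kMESF across the dose range, marking them as dye quenchers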
FAM quench CP1 = aptamer fluorescence quenching in GRK2 counter-screen; Carboxyfluorescein RNA aptamer on beads, flow cytometry quenching; hits give low values; 2,000 tested, under 10 active; fluorescence response (% of DMSO), % at 10 µM; shares compounds with GRK2 inh;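 active means compounds that quench the bead-bound fluorescent RNA probe, cutting fluorescence to under half of the solvent control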;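 further: counterscreen run without GRK2 so only probe quenching by compound is measured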
GRK2 CP2 = confirmation of human GRK2 inhibitors binding RNA aptamer site; shares compounds with GRK2 inh; inhibition of aptamer binding, % at 10 µM; bead-bound GRK2, FAM-aptamer displacement, flow cytometry; AID 504782; 360 tested, under 10 active;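 active means inhibition of aptamer binding above 40%, about triple the noise seen with nonglowing compounds, on plates passing quality control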;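 further: negative values mostly come from compounds that fluoresce themselves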
FAM quench CP2 = counter-screen for GRK2 binding hits: quenchers of fluorescent RNA aptamer. shares compounds with GRK2 inh. carboxyfluorescein RNA aptamer beads, flow cytometry quenching; hits give low values. fluorescence response vs DMSO, % at 10 µM. 360 tested, under 10 active. AID 588494;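 active means response vs DMSO under 50%, meaning signal dropped by over half, treated as fluorescence quencher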;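 further: labelled aptamer on streptavidin beads without GRK2 as a quench counter-screen; 100% = bead fluorescence of DMSO wells and lower means quenching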
* marks the source's active call; other numbers are inactive results; i = inactive; ? = inconclusive; nt = not tested or not shown. Rows were chosen to be rich in hits. Some 1.6% of all compounds tested hit in one or more screens of this group.

SMILES	Pemphigus Ab inh	GRK2 inh	VLA-4 inh	GASC-1 inh	PREPL inhibitor	GRK2 CP1	FAM quench CP1	others
CCCCNC(=O)CNC(=O)c1nn(-c2ccc(OC)c(Cl)c2)c(=O)c2ccccc12	92	0	-1	2	6	4	101
Cc1cc2cc(CNC(=O)c3ccco3)ccc2n1C	91	2	-12	14	38	nt	nt
CC(NC(=O)COc1ccc(Oc2ccccc2)cc1)C(=O)O (stereo not drawn)	?	52*	8	15	-1	-3	108
COc1ccc(Nc2nc(-c3cccs3)nc3ccccc23)cc1S(=O)(=O)N1CCOCC1	96	2	-4	0	-3	nt	nt
CC(CNC(=O)C1CCCN(S(=O)(=O)N2CCOCC2)C1)c1ccccc1 (stereo not drawn)	99	0	-2	58	1	nt	nt
Cc1nc2c(ccc3c2ccc2nc(C)sc23)s1	nt	2	5	0	-5	nt	nt	GRK2 CP2=15;FAM quench CP2=100
O=C(CCS(=O)(=O)c1ccccc1)Nc1ccc(Cl)cn1	106	14	3	4	2	9	105
Cc1oc(-c2ccc(Cl)cc2)nc1CN1CCC(C(=O)NCc2cccnc2)CC1	101	2	5	7	12	nt	nt
CC(=O)c1cccc(NC(=O)CCS(=O)(=O)c2cccc3nonc23)c1	?	2	10	-3	2	nt	nt	GRK2 CP2=-21;FAM quench CP2=110
COCCn1c(-c2ccccc2)csc1=Nc1cccnc1	nt	1	-1	10	0	nt	nt
O=C(Nc1cccc(C(=O)O)c1)/C(=C\c1ccc2c(c1)OCO2)NC(=O)c1ccc(Br)cc1	95	2	3	-24	-13	nt	nt
CCOc1cc(/C=C(/C#N)c2ccc(F)cc2)ccc1OCc1ccc(C(=O)O)o1	108	2	-2	-2	7	nt	nt
O=C(COc1ccc(F)cc1)Nc1ccc2c(c1)OCCO2	112	7	18	-10	3	nt	nt
Cc1ccc(N2C(=O)N(CC(=O)Nc3ccc(F)c(F)c3)C(=O)C2C)cc1 (stereo not drawn)	97	100*	11	1	0	3	98
N#C/C(=C\c1c(N2CCC(C(N)=O)CC2)nc2ccccn2c1=O)S(=O)(=O)c1ccc(Cl)cc1	nt	41*	-2	-11	6	-1	99
N#Cc1ccc(S(=O)(=O)NCCc2ccncc2)cc1	100	nt	nt	nt	nt	nt	nt
CCOCCCNC(=O)CCc1ccc(-n2cnc3cccnc32)cc1	102	0	1	-1	nt	nt	nt
CC(=O)c1cccc(NC(=O)CN2C(=O)NC3(CCCCCCC3)C2=O)c1	101	100*	3	4	6	-31	99
Cc1c(NC(=O)c2n[nH]c(=O)c3ccccc23)c(=O)n(-c2ccccc2)n1C	102	81*	-4	1	-5	-1	109
CCCCCC(=O)N1CC2(CC(c3cccc(NC(=O)CC(c4ccccc4)c4ccccc4)c3)=NO2)C[C@@H]1C(N)=O (stereo partly drawn)	103	0	9	-17	9	nt	nt	GRK2 CP2=-19;FAM quench CP2=96
O=C(NCC1CCCO1)c1cn(Cc2ccccc2)nc1-c1ccc(Cl)cc1 (stereo not drawn)	101	45*	19	0	1	1	98
CCCCCc1cccnc1	98	64*	6	2	15	-1	96
O=P(c1ccccc1)(c1ccccc1)c1nc(-c2ccccc2)oc1NCc1ccccc1	97	0	-7	8	0	nt	nt
O=C(O)CCC1(c2ccccc2)NC(=O)NC1=O (stereo not drawn)	102	1	2	-15	-2	nt	nt
Cc1[nH]n(-c2ccccc2)c(=O)c1N=Nc1ccccc1	85	0	14	36	2	nt	nt
SMILES	Pemphigus Ab inh	GRK2 inh	VLA-4 inh	GASC-1 inh	PREPL inhibitor	GRK2 CP1	FAM quench CP1	others
Cc1ccnc(NC(=O)c2cccc(S(=O)(=O)N3CCN(c4ccccc4)CC3)c2)c1	97	0	-3	1	-5	nt	nt
COc1ccccc1NC(=O)CCS(=O)(=O)c1ccccc1	103	0	5	0	2	nt	nt	GRK2 CP2=-9;FAM quench CP2=102
O=C(CN(Cc1ccc(F)cc1)C(=O)CCC(=O)Nc1ccccn1)NCc1ccco1	nt	100*	-10	-1	7	5	105
COc1ccccc1N1CCN(CCCNc2c(C)c(=O)n(C)c(=O)n2C)CC1	123	0	33	-12	2	nt	nt
Cc1ccc(NC(=O)COC(=O)C2(CC(=O)NC(C)(C)C)CCCC2)cc1C	90	20	6	-2	28	-1	99
Cc1ccc(CCNS(=O)(=O)c2c(C)nc3sccn3c2=O)cc1	112	1	1	-17	-6	nt	nt
O=C(CN1CCN(c2ccccc2)CC1)Nc1ccc(Oc2ccccc2)cc1	103	3	14	-6	2	nt	nt
CCOc1ccc(C(C)=O)cc1CN1C(=O)NC2(CCCCCC2)C1=O	106	83*	-19	20	-8	-34	102
CN(CC(=O)Nc1ccc(F)cc1)C(=O)COC(=O)c1cc(Br)c(Br)s1	109	nt	nt	nt	nt	nt	nt
O=C(CSc1ncnc2c1oc1ccccc12)Nc1nc2ccccc2s1	100	0	30	-11	5	nt	nt
O=C(c1cccc2ccccc12)C1CCCN(C(=O)c2ccc(N3CCOCC3)cc2)C1 (stereo not drawn)	103	3	-1	-18	17	-2	100
Cc1cc(C)n(/N=C/c2c[nH]c3ccccc23)c(=O)c1C#N	90	65*	21	-16	12	1	108
CC(=O)Oc1ccc([N+](=O)[O-])cc1N1C(=O)c2ccccc2C1=O	88	100*	11	-6	6	nt	nt	GRK2 CP2=i;FAM quench CP2=105
c1ccc2c(c1)OC(CCCN1CCCCC1)c1ccccc1S2 (stereo not drawn)	nt	0	12	0	-21	nt	nt
O=C(CCCCCCCC(=O)N1CCCC1)N1CCCC1	127	nt	nt	nt	nt	nt	nt
